From PubChem BioAssay
Beta apoptosis – beta cell apoptosis inhibition; protection from apoptosis, % (no concentration beside the values); 0.8% of 300,000 active; INS-1E cytokine-induced death, ATP luminescence, 48 h; percent of positive-control rescue, neutral wells zero; AID 435005;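 active means Every replicate reaches about 75%, or at least half do and their mean reaches it too, limit read from the data; inconclusive means At least half of replicates reach the limit but their mean does not; inactive means Under half of replicates reach the limit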;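 further: 0% = cytokine-treated negative control wells and 100% = positive control rescue; higher means more ATP so stronger rescue from cytokine killing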
MPTP inh – blocks calcium-induced mitochondrial swelling | inhibition, % at 10 µM | AID 602449 | isolated mouse mitochondria, Ca2+ swelling absorbance, 30 min | 1.4% of 360,000 active;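 active means inhibition of 50% or more, scaled per plate between neutral and stimulator controls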;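 further: 0% = DMSO wells given calcium and 100% = 1 mM EGTA wells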
Calb FLC – affects C. albicans growth with fluconazole; growth inhibition, % (no concentration beside the values); C. albicans CaCi-2 (fluconazole-resistant clinical isolate) + fluconazole, Alamar Blue growth, 48 h; 0.57% of 300,000 active;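 active means growth inhibition above about 58% in most replicates, limit read from the data, passing the limit was not always enough; inconclusive means exactly half the replicates above a set limit; inactive means most replicates below a set limit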;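 further: all wells also contain fluconazole at 8 µg/ml as a sub-toxic cotreatment; 0% = median of DMSO wells and 100% = median of geldanamycin control wells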
CSC inhib – blocks cancer stem cells. cancer stem cell-like cells viability, luminescence. inhibition, % at 7.5 µM. 1.1% of 300,000 active; in the data active means inhibition above about 75%; inconclusive means no clear call, values can overlap the other calls; tested in HMLE shEcad cells
Mdm2-MdmX inh – inhibitors of human Mdm2/MdmX interaction | 3% of 330,000 active | inhibition, % at 8 µM | O15151+Q00987 | SaOS-2 split-luciferase Mdm2/MdmX complementation, luminescence;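 active means inhibition of at least 50% at 8 µM in the primary screen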
Target sequence (O15151 whole entry, looked up): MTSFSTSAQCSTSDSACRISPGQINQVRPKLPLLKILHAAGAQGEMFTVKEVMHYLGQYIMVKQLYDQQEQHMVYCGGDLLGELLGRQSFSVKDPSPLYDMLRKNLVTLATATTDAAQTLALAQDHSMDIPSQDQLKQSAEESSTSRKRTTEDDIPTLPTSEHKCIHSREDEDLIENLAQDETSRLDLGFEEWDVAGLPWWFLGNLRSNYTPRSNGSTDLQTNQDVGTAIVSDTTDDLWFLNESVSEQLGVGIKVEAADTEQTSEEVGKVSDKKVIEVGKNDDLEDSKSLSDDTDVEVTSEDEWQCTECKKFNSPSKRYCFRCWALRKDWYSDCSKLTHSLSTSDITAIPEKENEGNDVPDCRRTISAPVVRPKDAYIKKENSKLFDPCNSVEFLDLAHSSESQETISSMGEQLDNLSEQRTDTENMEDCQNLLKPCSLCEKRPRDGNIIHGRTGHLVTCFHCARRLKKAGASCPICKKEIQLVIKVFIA
Target sequence (Q00987 whole entry, looked up): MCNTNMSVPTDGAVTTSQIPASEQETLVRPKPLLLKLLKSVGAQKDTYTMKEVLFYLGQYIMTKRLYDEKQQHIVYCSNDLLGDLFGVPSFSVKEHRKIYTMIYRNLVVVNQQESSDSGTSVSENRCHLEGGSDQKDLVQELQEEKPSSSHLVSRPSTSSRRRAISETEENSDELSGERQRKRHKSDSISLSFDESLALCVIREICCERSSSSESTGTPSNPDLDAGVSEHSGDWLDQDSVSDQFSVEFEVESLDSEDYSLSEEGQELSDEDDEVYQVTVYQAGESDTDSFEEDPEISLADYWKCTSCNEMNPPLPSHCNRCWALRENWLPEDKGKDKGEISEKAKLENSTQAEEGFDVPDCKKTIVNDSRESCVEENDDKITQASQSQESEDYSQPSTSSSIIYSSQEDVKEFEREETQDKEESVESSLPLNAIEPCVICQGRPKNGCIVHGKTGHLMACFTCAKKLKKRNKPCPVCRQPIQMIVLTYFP
SKKanGAS inh – blocks kanamycin growth of S. pyogenes SKKanGAS strain | BacTiter-Glo, 6 h | inhibition, % at 7.5 µM | 1.3% of 300,000 active;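 active means mean replicate score, as percent of positive control median, at least 50; inconclusive means mean below 50 but one replicate at or above 50; inactive means mean and every replicate below 50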;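 further: strain carries kanamycin resistance gene driven by streptokinase promoter and grows in 40 µg/ml kanamycin; loss of luminescence reflects streptokinase promoter inhibition or plain growth inhibition; 0% = median of DMSO wells and 100% = positive control at its reference dose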
* hit, by the source's call; ? = inconclusive; · = not tested or not shown. Shown are actives, neighbours in structure and some others; about 5.4% of the full set was active somewhere.

SMILES | Beta apoptosis | MPTP inh | Calb FLC | CSC inhib | Mdm2-MdmX inh | SKKanGAS inh
Cc1ccc(S(=O)(=O)N2CCN(C(=O)COc3ccc(NC(=O)c4ccco4)cc3)CC2)cc1 | 11 | 0 | 6 | 94* | -2 | -4
Cc1c(Cl)ccc(S(=O)(=O)Nc2cccnc2)c1Cl | -4 | 0 | 77* | -1 | 9 | 0
COc1cccc(C2C3=C(N=c4s/c(=C\c5ccc(OCC(=O)O)cc5)c(=O)n42)c2ccccc2CC3)c1 (configuration not stated) | 3 | · | 18 | 22 | 23 | 102*
OC(CNCCc1ccc(C(F)(F)F)cc1)COc1ccc2ccccc2c1 (configuration not stated) | 34 | -4 | 105* | 77* | 26 | -10
COc1ccc(CCC(=O)Nc2cccc(Cl)c2)cc1 | -4 | 2 | -5 | -12 | -15 | 10
CCCc1cc(C(=O)Cc2ccc(F)cc2)c(O)cc1O | 4 | 18 | -36 | 82* | 36 | 35
CC(Nc1nc(-c2ccccc2O)nc2ccccc12)c1ccccc1 (configuration not stated) | 8 | 20 | 7 | 59 | 37 | 58*
Cc1ccc(N2CCN(C(=O)c3ccccc3)CC2)c(C)c1 | 1 | 0 | 3 | -4 | 6 | 4
O=C(Nc1cccc(-c2csc(Nc3ccccc3)n2)c1)c1ccccc1 | 37 | 1 | 10 | 100* | -8 | 41
CC1(C)Cc2cccc(OCC(=O)NCc3ccccc3F)c2O1 | 7 | 0 | · | · | 16 | ·
N=C(N)c1ccc(OCCCCCOc2ccc(C(=N)N)cc2)cc1 | 22 | 2 | · | -13 | 28 | 108*
Cc1ccc([N+](=O)[O-])cc1NC(=O)CSc1nncn1-c1ccccn1 | -4 | -2 | -18 | -16 | 17 | -2
C[C@]12CC[C@@H]3c4ccc(OC(=O)c5ccccc5)cc4CC[C@H]3[C@@H]1CC[C@@H]2O | 3 | 2 | · | 7 | 41 | 84*
CCC1CCCCN1Cc1ccc(N)cc1 (configuration not stated) | -4 | 1 | -11 | -5 | 2 | ·
CCCc1cc(=O)oc2c(C)c(OC3CCCCC3=O)ccc12 (configuration not stated) | · | 0 | 9 | · | -19 | -9
CN(CC(=O)NCc1cccs1)S(=O)(=O)c1cccc2cccnc12 | -2 | -3 | 0 | -2 | -3 | 2
O=C(Nc1ccccc1N1CCN(C(=O)c2ccc(Cl)cc2)CC1)c1cc(Br)ccc1Cl | 10 | 2 | 7 | 8 | -22 | 29
COc1ccc(NC(=O)c2ccc(COc3ccccc3Br)o2)c(OC)c1 | 0 | 1 | -4 | 92* | 24 | 1
CCOc1ccc(N(CC(=O)NCc2ccc(C)cc2)S(=O)(=O)c2c(C)[nH]c(=O)[nH]c2=O)cc1 | -2 | -2 | -1 | 10 | 23 | 59*
Cc1cc(C)c(OCCCCN2CCC(C)CC2)c(Br)c1 | 10 | 4 | -21 | 82* | -15 | 1
O=C(CN(c1ccc(Cl)cc1)S(=O)(=O)c1ccc(Cl)c([N+](=O)[O-])c1)NCCc1ccc(F)cc1 | 3 | 37 | -6 | 82* | 9 | -6
COc1ccccc1CN1CN(S(=O)(=O)c2ccccc2)c2nc3ccccc3nc21 | 5 | 1 | 28 | 4 | 9 | 50*
O=C(c1ccncc1)N1CCN(CCc2ccccc2)CC1 | · | 0 | 6 | · | -1 | 1
COc1ccc(C(=O)NC(=S)N(C)C2CCCCC2)cc1 | -2 | -1 | 4 | -19 | -8 | ·
C/C(=N\NC(=O)c1c(Cl)c(C)nn1C)c1cccc(NC(=O)c2cccc(F)c2)c1 | 5 | -2 | -5 | 3 | -6 | 55*
SMILES | Beta apoptosis | MPTP inh | Calb FLC | CSC inhib | Mdm2-MdmX inh | SKKanGAS inh
O=C1C(=O)N(c2ccccn2)C(c2ccc(Br)cc2)/C1=C(/O)c1ccc(Br)cc1 (configuration not stated) | 3 | 7 | -3 | 13 | -14 | 69*
Cc1cc(O)c(/C=N/Nc2ccc(Cl)cc2)c(=O)o1 | 1 | 0 | 87* | 3 | -4 | -18
CCCCNC(=O)CSc1nc2cc(OC)c(OC)cc2c(=O)n1Cc1ccc(OC)cc1 | -9 | 2 | 3 | -2 | 24 | 8
COC(=O)c1ccc2cc(F)cc(C)c2n1 | · | 0 | · | · | · | ·
CC(Nc1nc(-c2ccc(F)cc2)cs1)c1nc2cc(Cl)c(N3CCCCC3)cc2n1CCOCCO (configuration not stated) | 3 | 0 | 3 | 36 | 29 | 29
O=C(N/N=C/c1cccc(O)c1)c1ccc(COc2ccccc2Br)cc1 | -4 | 5 | -1 | 87* | 24 | 63*
Cc1c(C)n(C)c2ccc(C(=O)N3CCN(c4ccccc4)CC3)cc12 | -9 | 1 | -5 | 10 | 12 | 17
CCCCN(CCCC)S(=O)(=O)c1ccc(C(=O)Nc2nnc(CSC)o2)cc1 | 23 | -31 | 1 | 22 | 33 | 106*
CCOC(=O)c1ccc(NC(=O)NCc2cccnc2)cc1 | 101* | -1 | 6 | -3 | -20 | 15
Cc1ccc(NC(=S)N(CCN(C)C)C(C)c2ccco2)cc1C (configuration not stated) | -8 | -1 | -3 | -23 | 16 | -9
COc1ccccc1/C=C1\SC(=S)N(CCC(=O)N2CCCCC2CCO)C1=O (configuration not stated) | -25 | -2 | 1 | 7 | 39 | 3
COc1cc(C2NC(=O)NC(C)=C2C(=O)OC2CCCCC2)cc(Br)c1O (configuration not stated) | -3 | 1 | 3 | -1 | 20 | 4
N#Cc1c(NC(=O)CSc2nc3ccccc3s2)sc2c1CCCC2 | -2 | 12 | 3 | -5 | 26 | -6
O=C(Nc1nc2ccc(S(=O)(=O)N3CCCCC3)cc2s1)C1CCCO1 (configuration not stated) | 0 | -1 | 7 | 9 | 4 | -2
NC(=O)Cn1cc(/C=N\NS(=O)(=O)c2ccc(Cl)cc2)c2ccccc21 | -8 | 1 | 4 | -2 | 14 | 24
CCOC(=O)N1CCN(S(=O)(=O)c2ccc(C(=O)NNc3nc4ccc(Cl)cc4s3)cc2)CC1 | 82* | 0 | -4 | 104* | 34 | 5
CCn1c2ccccc2c2cc(NC(=O)c3cccc([N+](=O)[O-])c3)ccc21 | 15 | 3 | -3 | 88* | 21 | 1
CSCC[C@H](NC(=O)C(C)Oc1ccc(Cl)cc1)c1nc2ccccc2[nH]1 (some centres not stated) | -4 | 20 | 2 | -3 | 13 | 7
CC(=O)c1c(C)[nH]c(C(=O)Nc2ccc(C)c(C)c2)c1C | -8 | 10 | 96* | -5 | -68 | 0
O=C(NCc1ccco1)c1cc(-c2ccc3c(c2)OCO3)on1 | 3 | 0 | -7 | 82* | -49 | -1
CN1C(=O)CC(c2ccccc2)CC1=O | -12 | -1 | -3 | -7 | -10 | 0
CCOC(=O)c1c(CSc2ccc(C)cc2)oc2ccc(O)cc12 | -7 | 26 | -10 | 135* | 25 | 43
COC(=O)c1cccc(NC(=S)Nc2cc(Cl)ccc2OC)c1 | 0 | 1 | -2 | -1 | 10 | 5
O=S1(=O)CCOC[C@H](Cc2ccccc2)N1Cc1ccc(Cl)cc1 | -6 | 0 | 9 | -2 | -9 | 4
COc1ccc(-c2cc3nc4ccccc4n3c(N)c2C#N)cc1 | 3 | 6 | 11 | 9 | -31 | 74*
O=C1COc2ccc(N3C(=O)C=CC3=O)cc2N1 | 1 | · | -22 | 89* | 19 | -1
Cc1cccc(NC(=O)C2CC(=O)n3ncnc3N2)c1 (configuration not stated) | -6 | 1 | -3 | -9 | 5 | 2
